Measured values: PubChem BioAssay (NCATS)
Inconclusive results are not listed. Values without a mark were called inactive. Calls of active or inactive are those of the source. The call rests on the fitted dose curve; in most records, active means well fitted inhibition curve with a large enough effect; inconclusive means small, poorly fitted or top-dose-only effect; inactive means flat fitted curve, though single readings scatter.

Biological target: Dual specificity protein kinase CLK4 (Homo sapiens) (UniProt Q9HAZ1)
Experiment: qHTS Assay for Inhibitors of CDC-like Kinase 4 (ADP-Glo Assay) (AID 1771); further: nearly all actives have a fitted effect of over 70% in size
Settings: recombinant CLK4, ADP-Glo luminescence; series mostly up to 80 µM; activity change, negative = inhibition: at the top concentration
Experimental: NIH Molecular Libraries Probe Production Centers Network [MLPCN] NIH Chemical Genomics Center [NCGC] MLPCN Grant: 1R03MH084827-01 Assay Submitter (PI): Tom Misteli NCGC Assay Overview: Clk4 (Invitrogen, cat# PV3839) was assayed using ATP and the RS repeat peptide (AnaSpec cat # 61722) as substrates. In the assay, the ADP levels were detected using Promega ADP-Glo technology wherein the remaining ATP from the kinase reaction is first depleted with an ATPase reagent followed by a reagent that contains and enzyme which converts the ADP produced to ATP as well as Ultra-Glo luciferase and D-luciferin which generates a bioluminescence signal from the ATP. The positive control for the assay was TG003 (Sigma-Aldrich, cat# 300801-52-9) which has been described as an inhibitor of Clk 4[1].
NCGC Assay Protocol Summary: Two uL/well of substrate-buffer solution (100 uM RS peptide, 1 uM ATP, 1x ADP-Glo Buffer A, 2 mM MgCl2, 0.5 mM EGTA, 2.5 mM DTT, 0.01% Triton X-100, final concentrations) was dispensed into 1536-well plates (Greiner, solid white, medium binding assay plates) with the Aurora Discovery BioRAPTR Flying Reagent Dispenser (FRD; Beckton-Dickenson). Twenty-three nanoliter of compound and control solutions were transferred to the assay plate using a Kalypsys pin-tool followed by 0.5 uL/well Clk4-buffer solution (25 nM Clk4, 1x ADP-Glo Buffer A, 2 mM MgCl2, 0.5 mM EGTA, 2.5 mM DTT, 0.01% Triton X-100 final concentration) dispensing for a total kinase reaction volume of 2.5 uL/ well. After 1 hr of room-temperature incubation, 2.5 uL ADP-Glo reagent was added and incubated at room temperature for 45 min to stop the kinetic reaction and degrade residual ATP. The ADP product was then converted to ATP by adding 5 uL per well of ADP-Glo Reagent II to yield a total assay volume of 10 uL/ well. Luminescence was detected after 30 min room temperature incubation with the Perkin Elmer Viewlux.
On the % scale 0 is the no-effect control and ±100 the full control effect; potency means the concentration at half of the fitted maximal effect.

Sequence of Dual specificity protein kinase CLK4 (Homo sapiens) (Q9HAZ1 whole entry, looked up): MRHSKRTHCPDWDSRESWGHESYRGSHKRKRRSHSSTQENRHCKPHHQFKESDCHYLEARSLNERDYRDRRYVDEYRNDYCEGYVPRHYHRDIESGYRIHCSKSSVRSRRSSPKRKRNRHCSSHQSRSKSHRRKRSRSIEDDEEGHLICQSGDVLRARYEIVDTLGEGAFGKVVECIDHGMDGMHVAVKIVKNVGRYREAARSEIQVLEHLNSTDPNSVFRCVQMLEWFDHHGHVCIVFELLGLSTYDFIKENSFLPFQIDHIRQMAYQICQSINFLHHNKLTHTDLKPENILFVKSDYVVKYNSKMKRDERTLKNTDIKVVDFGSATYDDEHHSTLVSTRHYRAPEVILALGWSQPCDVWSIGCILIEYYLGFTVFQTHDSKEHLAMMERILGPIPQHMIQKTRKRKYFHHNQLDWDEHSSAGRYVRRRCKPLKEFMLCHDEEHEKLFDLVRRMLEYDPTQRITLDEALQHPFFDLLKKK

| SMILES | activity change, negative = inhibition | Potency |
| --- | --- | --- |
| CN(C)C(=O)c1ccc(-c2cncnc2NCc2cccnc2)cc1 | -9.41% |  |
| Cc1cnc(CNc2cc(-c3ccc(N(C)C)cc3)ncn2)cn1 |  | 5.01 µM (active) |
| CN1CCN(c2ncc3nc(-c4cccs4)c(=O)n(Cc4cccs4)c3n2)CC1 | -21.3% |  |
| COc1ccc2[nH]cc(CCNc3ccnc(-c4ccc(N(C)C)cc4)n3)c2c1 |  | 14.1 µM (active) |
| COc1cccc(-c2nccc(NCc3cnc(C)cn3)n2)c1 |  | 28.2 µM (active) |
| CCNc1ncc2nc(-c3ccccc3)c(=O)n(Cc3cccc(OC)c3)c2n1 | -2.94% |  |
| N#CCCn1c(=O)c(-c2cc(F)cc(F)c2)nc2cnc(Nc3ccccc3)nc21 | -1.74% |  |
| O=c1c(-c2cc(F)cc(F)c2)nc2cnc(N3CCOCC3)nc2n1Cc1ccc(F)cc1 | 1.07% |  |
| COCCn1c(=O)c(-c2cccc(C#N)c2)nc2cnc(Oc3ccc(OC)cc3)nc21 | -7.59% |  |
| Cc1cnc(CNc2cc(-c3ccccc3C(F)(F)F)ncn2)cn1 | -28% |  |
| COCCn1c(=O)c(C)nc2cnc(Nc3cccc(OC)c3)nc21 |  | 25.1 µM (active) |
| COc1ccccc1CNc1ccnc(-c2c(C)noc2C)n1 | -20.8% |  |
| Cc1noc(C)c1-c1cncnc1Nc1ccccc1 | -0.017% |  |
| COc1cccc(Cn2c(=O)c(-c3ccc(F)cc3)nc3cncnc32)c1 | -2.63% |  |
| COc1ccc2[nH]cc(CCNc3nc(-c4cccnc4)nc4ccccc34)c2c1 |  | 7.94 µM (active) |
| CS(=O)(=O)Nc1cccc(-c2nc(NC3CC3)c3ccccc3n2)c1 |  | 10 µM (active) |
| Clc1ccccc1-c1nc(NC2CCNCC2)c2ccccc2n1 |  | 12.6 µM (active) |
| O=c1c(-c2cccc(Cl)c2)nc2cncnc2n1-c1ccccc1 | -4.66% |  |
| O=c1c(-c2ccc(F)cc2)nc2cncnc2n1Cc1ccccc1 | -0.444% |  |
| COc1ccc2[nH]cc(CCNc3ncnc4ccc(-c5c(C)noc5C)cc34)c2c1 |  | 5.01 µM (active) |

| SMILES | activity change, negative = inhibition | Potency |
| --- | --- | --- |
| COCCNc1ncnc2ccc(-c3ccccc3C(F)(F)F)cc12 |  | 31.6 µM (active) |
| c1cncc(CNc2ncncc2-c2ccoc2)c1 | -4.96% |  |
| CN(C)C(=O)c1ccc(-c2cncnc2N(C)Cc2ccco2)cc1 | -11.3% |  |
| COCCn1c(=O)c(-c2ccc(F)cc2)nc2cnc(N(C)C)nc21 | -7.05% |  |
| COc1ncc2nc(-c3ccc(F)cc3)c(=O)n(CCc3ccccc3)c2n1 | 13.2% |  |
| CN(C)c1ncc2nc(-c3cccs3)c(=O)n(C)c2n1 | 0.0944% |  |
| Cc1noc(C)c1-c1cncnc1N1CCN(C)CC1 | -2.86% |  |
| COc1ccc(-n2c(=O)c(-c3ccccc3)nc3cncnc32)cc1 | -5.94% |  |
| COc1ccc2[nH]cc(CCNc3cc(-c4cccnc4)ncn3)c2c1 |  | 15.8 µM (active) |
| COc1ccccc1CNc1ccnc(-c2ccccc2OC)n1 | -1.19% |  |
| COc1ccccc1-c1nccc(NCc2ccccc2)n1 | 3.07% |  |
| Cc1ccccc1-c1nc(N(C)Cc2ccco2)c2ccccc2n1 |  | 28.2 µM (active) |
| COc1ccc(-c2nc3cnc(Nc4cccc(OC)c4)nc3n(Cc3cccs3)c2=O)cc1 | 0.0619% |  |
| COCCn1c(=O)c(-c2ccc(Cl)cc2)nc2cnc(N(C)C)nc21 | 1.57% |  |
| COCCNc1ncnc2ccc(-c3c(C)noc3C)cc12 |  | 0.708 µM (active) |
| CN(C)c1ncc2nc(-c3ccc(Cl)cc3)c(=O)n(C[C@H]3CCCO3)c2n1 | -3.58% |  |
| CN(Cc1ccco1)c1cc(-c2ccccc2C(F)(F)F)ncn1 | -7.43% |  |
| COc1ccc(-n2c(=O)c(CCc3ccccc3)nc3cnc(N4CCN(C)CC4)nc32)cc1 | 1.42% |  |
| CCNc1ncc2nc(-c3cc(F)cc(F)c3)c(=O)n(CCOC)c2n1 | -15.9% |  |
| COc1cccc(Cn2c(=O)cnc3cnc(Nc4ccccc4)nc32)c1 |  | 2.24 µM (active) |
